We go through 96 compounds from PubChem BioAssay AID463075 (University of Pittsburgh Molecular Library Screening Center, 2010).

Screen size: about 220,000 compounds; about 150 (0.068%) were called active.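 Rule for the calls: active = activation, meaning protection from cell death, of at least 50% relative to plate controls; inactive = activation below 50%.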 Many of the other results were omitted from the sample, so actives are more common in it than they were.

The assay is described as follows: rescue of FADD-deficient Jurkat cells from TNF-alpha death – single concentration, primary screen (AID 463075).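 Note: necroptosis triggered by 40 ng/mL TNF-alpha added together with compound.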 Particulars: Jurkat FADD-/- TNF necroptosis rescue, ATP luminescence, 24 h; at 10 µM; hits give high values; 0 = TNF only, 100 = no-TNF cells.
Consider `COc1cc2nc(Cl)nc(NCCO)c2cc1OC`, for which the activation (protection from cell death) is -0.0465% (inactive).

In the case of `O=S(=O)([N-]c1nc2ccccc2nc1-[n+]1ccc(Cc2ccccc2)cc1)c1ccc(Br)s1`, the activation (protection from cell death) is -3.84% (inactive).

Regarding `N#Cc1c(-c2ccc(Cl)cc2)c2c([nH]c1=S)CCCC2`, the activation (protection from cell death) was -2.48% (inactive).

For the compound `O=C1CC(c2ccccc2)C(=O)N1c1cccc(O)c1` (stereo unspecified), the activation (protection from cell death) is 52% (active).

For the compound `Clc1ccc(-c2cc(C3CCNCC3)[nH]n2)c(Cl)c1`, the activation (protection from cell death) is 4.13% (inactive).

With `CC(C)CCN1C(=O)c2ccc(C(=O)Nc3cccc(S(N)(=O)=O)c3)cc2C1=O`, the activation (protection from cell death) is -1.31% (inactive).

For `CCN(Cc1ccncc1)C(=O)c1cccc(S(=O)(=O)N2CCOCC2)c1`, the activation (protection from cell death) was 0.919% (inactive).

Consider `CCn1cc(C(=O)Nc2cc(C)ccc2C)c(=O)c2ccc(C)nc21`, for which the activation (protection from cell death) is 0.491% (inactive).

`Cc1ccc(C2NC(=S)NC3=C2N2CCC3CC2)cc1` (stereo unspecified): the activation (protection from cell death) is 1.6% (inactive).

On to `CCCc1cc(=S)n2c([nH]c3ccccc32)c1C#N`, for which the activation (protection from cell death) is -1.86% (inactive).

As to `COc1ccc(Cl)cc1NC(=O)[C@@H]1CCCN1C(=O)c1cccs1`, the activation (protection from cell death) is 2.67% (inactive).

On to `COc1cc(C=O)ccc1Oc1nnnn1-c1ccccc1`, for which the activation (protection from cell death) was -3.04% (inactive).

In the case of `CCn1c2ccccc2c2cc(CC(N)=O)ccc21`, the activation (protection from cell death) was -1.12% (inactive).

Turning to `CC(C)N(C(=O)Cn1cc(SCC(=O)N2CCCC2)c2ccccc21)C(C)C`, the activation (protection from cell death) was 1.35% (inactive).

Regarding `CNC(=O)c1nnc(Cc2ccc(Cl)cc2)o1`, the activation (protection from cell death) was 5.11% (inactive).

Consider `CCCCCCC12CCC(C(=O)O)(CC1)CC2`, for which the activation (protection from cell death) was -1.53% (inactive).

As to `Nc1c(-c2cccc(Cl)c2)cnn1-c1cccc([N+](=O)[O-])c1`, the activation (protection from cell death) is -1.25% (inactive).

With `C=C(C)COc1ccc(-c2nc(N)ncc2-c2ccccc2OC)c(O)c1`, the activation (protection from cell death) is 1.21% (inactive).

`COC(=O)c1ccc(Cc2ccccc2)o1`: the activation (protection from cell death) was 55.2% (active).

For the compound `Cc1cccc(N=Nc2c(O)[nH]c3ccc(F)cc23)c1`, the activation (protection from cell death) was 1.19% (inactive).

Take `O=C(Nc1ccccc1-c1ccccc1)c1cccs1`: the activation (protection from cell death) was -1.99% (inactive).

As to `Clc1ncn(CCOc2ccccc2)c1Cl`, the activation (protection from cell death) was 3.48% (inactive).

Turning to `COc1cc(OC)cc(-c2cc3nc(C4CCN(C(=O)OC(C)(C)C)CC4)cc(=O)n3[nH]2)c1`, the activation (protection from cell death) is 1.03% (inactive).

Take `COC(=O)C1CCN(CC(N)=O)CC1`: the activation (protection from cell death) was 1.78% (inactive).

As to `O=C(Cc1c(F)cccc1Cl)Nc1ccc(-n2cnnn2)cc1`, the activation (protection from cell death) was 0.184% (inactive).

On to `CC1COc2ccccc2N1S(=O)(=O)c1ccccc1` (stereo unspecified), for which the activation (protection from cell death) is -0.217% (inactive).

Consider `CCOC(=O)CN(C(=O)COc1nc(-c2ccccc2)cc(C)c1C#N)c1ccc(F)cc1`, for which the activation (protection from cell death) was 0.588% (inactive).

As for `CN(C)CCNC(=O)/C(=C/c1cccc([N+](=O)[O-])c1)NC(=O)c1ccccc1`, the activation (protection from cell death) is 2.51% (inactive).

As to `Cc1ccc(S(=O)(=O)N2CCN(CC(=O)N/N=C/c3cc([N+](=O)[O-])ccc3Cl)CC2)cc1`, the activation (protection from cell death) was 4.63% (inactive).

As to `CCCC1(C(=O)OC)NC(c2ccco2)C2C(=O)N(C)C(=O)C21` (stereo unspecified), the activation (protection from cell death) is 0.819% (inactive).

In the case of `CN(C(=O)CSc1nc(C2CC2)nc2ccccc12)c1nc(-c2ccccc2)cs1`, the activation (protection from cell death) is 0.753% (inactive).

Turning to `Cc1nc2ccccc2nc(=O)c1NNc1ccc([N+](=O)[O-])cc1`, the activation (protection from cell death) is 3.59% (inactive).

Take `O=C(Cc1ccccc1)N1N=C(c2ccncc2)CC1(O)C(F)(F)F` (stereo unspecified): the activation (protection from cell death) is -1.22% (inactive).

For `Cc1nn(C)c(C)c1S(=O)(=O)N1CCC(CO)(Cc2ccc(Cl)cc2)CC1`, the activation (protection from cell death) is -0.682% (inactive).

As for `c1ccc(-c2csc(N3CCc4ccccc4C3)n2)cc1`, the activation (protection from cell death) is -3.03% (inactive).

For the compound `CC(C)CCN1NC2(CCC(C)CC2)NC1=S` (stereo unspecified), the activation (protection from cell death) is -1.55% (inactive).

As to `O=C(CCCOc1ccc(Cl)cc1Cl)NNC(=O)C1CCC1`, the activation (protection from cell death) was 3.99% (inactive).

As for `CCNc1nc(NCC)nc(N/N=C/c2ccc(O)c(OC)c2)n1`, the activation (protection from cell death) is 22.3% (inactive).

With `COC(=O)c1ccc(NC(=O)CSc2nncc3ccc(OC)c(OC)c23)cc1`, the activation (protection from cell death) was -0.335% (inactive).

As for `O=C(N/N=C1\CCSC1)c1cc(Cl)ccc1O`, the activation (protection from cell death) is -0.00524% (inactive).

Take `O=C(c1ccc(S(=O)(=O)c2ccccc2)cc1)N1CCCCCC1`: the activation (protection from cell death) is 1.36% (inactive).

`CCCN(CC(=O)Nc1ccc(C(N)=O)cc1)CC(=O)Nc1ccccc1C`: the activation (protection from cell death) is 8.38% (inactive).

`O=C1OCC2=C1C(c1ccccc1)CC(=O)N2c1cccc(F)c1` (stereo unspecified): the activation (protection from cell death) is -0.757% (inactive).

Take `CCc1cc(CNC(=O)CC2C(=O)NCCN2Cc2ccccc2C(F)(F)F)on1` (stereo unspecified): the activation (protection from cell death) was 1.76% (inactive).

`Cc1nc(-c2ccccc2)cn2c1nc1ccccc12`: the activation (protection from cell death) was 0.981% (inactive).

Take `CCOC(=O)C(=O)C1C(=O)Nc2ccccc21` (stereo unspecified): the activation (protection from cell death) was -0.27% (inactive).

In the case of `COC(=O)COc1cccc2c(=O)n(CC(=O)NCc3ccccc3)ccc12`, the activation (protection from cell death) was -12.7% (inactive).

`COC(=O)CCNC(=O)c1ccc2[nH]c(C)c(C)c2c1`: the activation (protection from cell death) was -0.237% (inactive).

Regarding `O=C(c1cccnc1)N(c1cc2sc(=O)oc2c2ccccc12)S(=O)(=O)c1ccccc1`, the activation (protection from cell death) is -6.46% (inactive).

Turning to `OCC1(CCc2ccccc2)CCN(Cc2ccc3nsnc3c2)CC1`, the activation (protection from cell death) is 1.53% (inactive).

For `CCOc1cccc(C(=O)Nc2cnn(Cc3ccccc3)c2)c1`, the activation (protection from cell death) is -1.07% (inactive).

Take `Cc1cc([N+](=O)[O-])nn1CCCC(=O)Nc1cccnc1Cl`: the activation (protection from cell death) is 0.812% (inactive).

As to `C=CCNC(=O)c1cc2nc(C3CC3)cc(C(F)F)n2n1`, the activation (protection from cell death) was 0.00242% (inactive).

Turning to `Cc1ccc(CC2S/C(=C(/C#N)C(=O)N3CCOCC3)N(c3ccccc3)C2=O)cc1` (stereo unspecified), the activation (protection from cell death) is -0.961% (inactive).

Take `Cc1ccccc1-n1nc(C)c2c1N=C1C(Cl)=CC(Cl)=CN1C2c1ccc(C(=O)O)cc1` (stereo unspecified): the activation (protection from cell death) is 1.37% (inactive).

On to `CN(C)Cc1ccc(F)cc1Sc1cc(Cl)ccc1Cl`, for which the activation (protection from cell death) was 0.603% (inactive).

Take `C=CCOc1c(CNn2cn[nH]c2=S)cccc1OC`: the activation (protection from cell death) is -0.439% (inactive).

In the case of `O=C(C1=C[C@H](c2coc3ccccc3c2=O)C[C@H](OCc2ccc(CO)cc2)O1)N1CCOCC1`, the activation (protection from cell death) was 0.365% (inactive).

As to `Cc1n[nH]c(=O)nc1N/N=C/c1cccs1`, the activation (protection from cell death) was -6.4% (inactive).

On to `O=C(CS(=O)(=O)c1ccc(C(F)(F)F)cn1)NNC(=O)c1ccccc1`, for which the activation (protection from cell death) was -0.488% (inactive).

As for `Cc1ccc(NC(=O)c2cccs2)cc1S(=O)(=O)N(C)C`, the activation (protection from cell death) is 1.75% (inactive).

Consider `CCOC(=O)c1c(N)sc2c1CCCC2=O`, for which the activation (protection from cell death) was -2.66% (inactive).

For `CCCCCCCNc1nc(Cl)nc(NCCO)n1`, the activation (protection from cell death) was 5.58% (inactive).

In the case of `CCN(C(=O)COc1cccnc1[N+](=O)[O-])C1CCS(=O)(=O)C1` (stereo unspecified), the activation (protection from cell death) is 0.598% (inactive).

`COc1ccc(-n2c(C)nn(CC3CC3)c2=O)cc1`: the activation (protection from cell death) was 68.3% (active).

With `COc1cccc(CC(=O)N2CCCC(CCC(=O)N3CCN(c4ccccn4)CC3)C2)c1` (stereo unspecified), the activation (protection from cell death) is 2.68% (inactive).

As to `COc1ccc(NC(=S)N2N=CCC2c2ccccc2)cc1` (stereo unspecified), the activation (protection from cell death) is 87.5% (active).

With `C[C@@H]1C[C@@H]2O[C@H]2/C=C\C=C\C(=O)Cc2c(Cl)c(O)cc(O)c2C(=O)O1`, the activation (protection from cell death) was 36.6% (inactive).

For `COc1ccc(N(CC(=O)NC2CCCCC2)S(=O)(=O)c2c(C)[nH]c(=O)[nH]c2=O)cc1`, the activation (protection from cell death) is -0.527% (inactive).

Regarding `C=CCNC(=O)c1sc(SC)cc1-c1ccc(Cl)cc1`, the activation (protection from cell death) was -2.68% (inactive).

With `O=C(COC(=O)Cc1ccc(Br)cc1)Nc1c(F)c(F)c(F)c(F)c1F`, the activation (protection from cell death) was -0.784% (inactive).

In the case of `O=C(NCCCCCCCCCNC(=O)C(F)(F)F)C(F)(F)F`, the activation (protection from cell death) was -0.812% (inactive).

As to `CN(C)c1ccc(-n2cccc2/C=N/n2cnnc2)cc1`, the activation (protection from cell death) is 1.75% (inactive).

As for `Cc1cc([N+](=O)[O-])nn1CC(=O)Nc1ccc(Cc2ccncc2)cc1`, the activation (protection from cell death) is 3.27% (inactive).

As for `Cc1csc(Nc2ccc(Cl)cc2)[n+]1-c1ccc(Cl)cc1`, the activation (protection from cell death) was 52.7% (active).

`COc1ccc(C(=S)Nc2ccccc2)cc1`: the activation (protection from cell death) is -4.07% (inactive).

Turning to `NS(=O)(=O)c1ccc(NC(=S)NC(=O)c2cccc(Br)c2)cc1`, the activation (protection from cell death) is -0.737% (inactive).

Regarding `COc1ccc(NC(=O)c2sccc2SCC#N)cc1`, the activation (protection from cell death) is -2.27% (inactive).

For `COc1cccc(C2c3[nH]c4ccccc4c3CCN2Cc2cccc(C)n2)c1` (stereo unspecified), the activation (protection from cell death) was 0.616% (inactive).

For the compound `O=C(Nc1ccc(F)cc1)c1cc2c(s1)CCCC2`, the activation (protection from cell death) was -1.43% (inactive).

Turning to `Cc1nnsc1C(=O)NCc1c(F)cccc1Cl`, the activation (protection from cell death) is 72.6% (active).

On to `COc1ccc(-n2c(C)nc3c(cnn3-c3ccccc3)c2=O)cc1`, for which the activation (protection from cell death) was -4.93% (inactive).

As to `Cc1nc(N2CCOCC2)sc1C(=O)NN`, the activation (protection from cell death) is 0.605% (inactive).

On to `C=C(Cl)COC(=O)C1C2C=CC(C2)C1C(=O)O` (stereo unspecified), for which the activation (protection from cell death) was -1.48% (inactive).

As to `CCCN=C1NC(=O)C(CC(=O)NCCc2ccc(OC)c(OC)c2)S1` (stereo unspecified), the activation (protection from cell death) is 1.06% (inactive).

In the case of `Cc1ccc(NC(=O)c2ccc(Oc3ncccn3)cc2)cc1`, the activation (protection from cell death) is -0.146% (inactive).

For `Cc1nnsc1C(=O)Nc1cccc(Cl)c1C`, the activation (protection from cell death) was 5.62% (inactive).

On to `CCOC(=O)c1cc(Sc2ccccc2N)cc(C(=O)OCC)n1`, for which the activation (protection from cell death) was 0.0548% (inactive).

Consider `CCN(CC)c1ccc(C(=O)c2cnc(/N=C/N(C)C)s2)cc1`, for which the activation (protection from cell death) is 2.87% (inactive).

For the compound `CCC1CO/C(=C(\C(=C(Cl)Cl)N2CCOCC2)[N+](=O)[O-])N1` (stereo unspecified), the activation (protection from cell death) is 0.241% (inactive).

For the compound `COc1ccc(/C=C/C(=O)c2cc(Br)ccc(=O)c2O)cc1`, the activation (protection from cell death) is -1.56% (inactive).

As for `CN(C)CCCn1c(SCCN2C(=O)c3ccccc3C2=O)nc2ccccc2c1=O`, the activation (protection from cell death) is 0.858% (inactive).

For the compound `N#Cc1c(N2CCCCC2)nc(N)c2c(N)nc(SCC(=O)O)cc12`, the activation (protection from cell death) is -7.92% (inactive).

With `COc1ccccc1CNC(=O)CN1CCC(n2cnc3cc(F)ccc32)CC1`, the activation (protection from cell death) was 4.48% (inactive).

For `CC(C)(C)c1ccc(/C=C2\SC(=O)N=C2N)cc1`, the activation (protection from cell death) is 2.08% (inactive).

In the case of `Cc1ccc(N2C(=O)SC(N(CC(=O)O)c3ccc(C)cc3)C2=O)cc1` (stereo unspecified), the activation (protection from cell death) was 0.355% (inactive).
